# Results reported in paper PMC5540273 (PLoS ONE, 2017).
# Read-outs that look alike come from different tables or passages of the source.
# What was measured:
# [1] = system: FLT3; conditions: concentration: 1 μM, replicates: in singlicate; n = 1
# [2] = system: FLT4; conditions: concentration: 1 μM, replicates: in singlicate; n = 1
# [3] = system: FRK; conditions: concentration: 1 μM, replicates: in singlicate; n = 1
# [4] = system: FYN; conditions: concentration: 1 μM, replicates: in singlicate; n = 1
# [5] = system: GAK; conditions: concentration: 1 μM, replicates: in singlicate; n = 1
# [6] = system: T1, GCN2(Kin.Dom.2,S808G); conditions: concentration: 1 μM, replicates: in singlicate; n = 1
# T1 construct: gene EIF2AK4
# [7] = system: GRK1; conditions: concentration: 1 μM, replicates: in singlicate; n = 1
# [8] = system: T2, GRK2; conditions: concentration: 1 μM, replicates: in singlicate; n = 1
# T2 construct: gene ADRBK1
# [9] = system: T3, GRK3; conditions: concentration: 1 μM, replicates: in singlicate; n = 1
# T3 construct: gene ADRBK2
# [10] = system: GRK4; conditions: concentration: 1 μM, replicates: in singlicate; n = 1
# [11] = system: GRK7; conditions: concentration: 1 μM, replicates: in singlicate; n = 1
# [12] = system: GSK3A; conditions: concentration: 1 μM, replicates: in singlicate; n = 1
# [13] = system: GSK3B; conditions: n = 1
# [14] = system: T4, HASPIN; conditions: concentration: 1 μM, replicates: in singlicate; n = 1
# T4 construct: gene GSG2
# [15] = system: HCK; conditions: concentration: 1 μM, replicates: in singlicate; n = 1
# [16] = system: HIPK1; conditions: concentration: 1 μM, replicates: in singlicate; n = 1
# [17] = system: HIPK2; conditions: concentration: 1 μM, replicates: in singlicate; n = 1
# [18] = system: HIPK3; conditions: concentration: 1 μM, replicates: in singlicate; n = 1
# [19] = system: HIPK4; conditions: concentration: 1 μM, replicates: in singlicate; n = 1
# [20] = system: HPK1; conditions: concentration: 1 μM, replicates: in singlicate; n = 1
# [21] = concentration: 1 μM, replicates: in singlicate
# 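Note: KINOMEscan kinase panel screen.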
compound,measurement,setting,value
O=C(Nc1n[nH]c2nc(-c3nccs3)c(Br)cc12)C1CC1 [SB-742251],%Inh,[1],88%
same,%Inh,[2],8%
same,%Inh,[3],2%
same,%Inh,[4],3%
same,%Inh,[5],0%
same,%Inh,[6],0%
same,%Inh,[7],1%
same,%Inh,[8],0%
same,%Inh,[9],27%
same,%Inh,[10],0%
same,%Inh,[11],0%
same,%Inh,[12],89%
same,%Inh,[13]; 1 µM,39%
same,%Inh,[14],11%
same,%Inh,[15],0%
same,%Inh,[16],0%
same,%Inh,[17],0%
same,%Inh,[18],0%
same,%Inh,[19],0%
same,%Inh,[20],48%
Cn1ccc2ncnc(Oc3ccc(NC(=O)Nc4ccccc4)cc3)c21,%Inh,[1],97.4%
same,%Inh,[2],15%
same,%Inh,[3],11%
same,%Inh,[4],4%
same,%Inh,[5],4%
same,%Inh,[6],11%
same,%Inh,[7],0%
same,%Inh,[8],0%
same,%Inh,[9],11%
same,%Inh,[10],0%
same,%Inh,[11],0%
same,%Inh,[12],11%
same,%Inh,[13]; [21],0%
same,%Inh,[14],24%
same,%Inh,[15],0%
same,%Inh,[16],25%
same,%Inh,[17],17%
same,%Inh,[18],0%
same,%Inh,[19],5%
same,%Inh,[20],0%
CN(C)CCN(C)C(=O)c1cc(-c2ccncc2)c(-c2ccc(Cl)c(O)c2)o1.Cl.Cl [SB-710397],%Inh,[1],0%
same,%Inh,[2],7%
same,%Inh,[3],43%
same,%Inh,[4],0%
same,%Inh,[5],29%
same,%Inh,[6],0%
same,%Inh,[7],4%
same,%Inh,[8],0%
same,%Inh,[9],54%
same,%Inh,[10],0%
same,%Inh,[11],0%
same,%Inh,[12],0%
same,%Inh,[13]; [21],14%
same,%Inh,[14],53%
same,%Inh,[15],14%
same,%Inh,[16],0%
same,%Inh,[17],0%
same,%Inh,[18],16%
same,%Inh,[19],0%
same,%Inh,[20],46%
COC(=O)c1c(-c2ccccc2)c2cc(OC)ccc2c(=O)n1Cc1ccccc1,%Inh,[1],8%
same,%Inh,[2],9%
same,%Inh,[3],45%
same,%Inh,[4],0%
same,%Inh,[5],6%
same,%Inh,[6],2%
same,%Inh,[7],0%
same,%Inh,[8],0%
same,%Inh,[9],1%
same,%Inh,[10],0%
same,%Inh,[11],24%
same,%Inh,[12],14%
same,%Inh,[13]; [21],18%
same,%Inh,[14],3%
same,%Inh,[15],22%
same,%Inh,[16],7%
same,%Inh,[17],11%
same,%Inh,[18],3%
same,%Inh,[19],0%
same,%Inh,[20],0%
CCn1c(-c2cccnc2O)nc2cnccc21 [SB-736715],%Inh,[1],23%
same,%Inh,[2],0%
same,%Inh,[3],0%
same,%Inh,[4],0%
same,%Inh,[5],0%
same,%Inh,[6],8%
same,%Inh,[7],0%
same,%Inh,[8],0%
same,%Inh,[9],21%
same,%Inh,[10],19%
same,%Inh,[11],0%
same,%Inh,[12],0%
same,%Inh,[13]; [21],0%
same,%Inh,[14],0%
same,%Inh,[15],0%
same,%Inh,[16],11%
same,%Inh,[17],0%
same,%Inh,[18],0%
same,%Inh,[19],0%
same,%Inh,[20],4%
Cl.O=C(Nc1cccc(-c2nn3ncccc3c2-c2ccnc(Nc3cccnc3)n2)c1)c1c(F)cccc1F [GSK312879],%Inh,[1],0%
same,%Inh,[2],9%
same,%Inh,[3],15%
same,%Inh,[4],21%
same,%Inh,[5],8%
same,%Inh,[6],0%
same,%Inh,[7],20%
same,%Inh,[8],0%
same,%Inh,[9],27%
same,%Inh,[10],0%
same,%Inh,[11],0%
same,%Inh,[12],48%
same,%Inh,[13]; [21],25%
same,%Inh,[14],0%
same,%Inh,[15],52%
same,%Inh,[16],0%
same,%Inh,[17],0%
same,%Inh,[18],11%
same,%Inh,[19],0%
same,%Inh,[20],31%
Cc1cc(N2Cc3ccccc3C2)nc(Nc2ccc(S(=O)(=O)N3CCOCC3)cc2)n1.Cl [GSK1669917],%Inh,[1],0%
same,%Inh,[2],3%
same,%Inh,[3],11%
same,%Inh,[4],0%
same,%Inh,[5],0%
same,%Inh,[6],0%
same,%Inh,[7],0%
same,%Inh,[8],0%
same,%Inh,[9],0%
same,%Inh,[10],0%
same,%Inh,[11],0%
same,%Inh,[12],0%
same,%Inh,[13]; [21],0%
same,%Inh,[14],0%
same,%Inh,[15],0%
same,%Inh,[16],0%
same,%Inh,[17],0%
same,%Inh,[18],0%
same,%Inh,[19],0%
same,%Inh,[20],34%
